High-throughput results from PubChem BioAssay.
ERK EGF inh: EGF-driven ERK pathway inhibition; HEK293-V1b, EGF-stimulated phospho-ERK AlphaScreen; Potency, µM (highest dose often 11.5 µM), for the others: at the highest dose activity change, negative = inhibition, hits mostly inhibitors; 0.41% of 130,000 active; active = well fitted inhibition curve with a large enough effect;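 also: plate controls were stimulated vehicle wells for no effect and unstimulated vehicle basal for full effect; nearly all actives have a fitted effect of over 55% in size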
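Homogeneous cell-based phospho-ERK assay: HEK293/V1b cells in 1% FBS, compound 30 min then EGF 5 min, AlphaScreen luminescence. Activity normalized between DMSO and 25 nM EGF controls; AC50 from Hill modelling.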
Numbers without * were called inactive; [ ] = remark or other dose. Only a selection was taken, and hits are over-represented in it overall. Potency is read from the fitted curve at half-maximal effect.

SMILES	ERK EGF inh
CCOC(=O)c1ccc(NC(=S)NNC(=O)C2(C)CC2(Cl)Cl)cc1 (configuration not stated)	7%
O=C(c1cc([N+](=O)[O-])cc([N+](=O)[O-])c1)N(c1ccccn1)c1ccccn1	-2%
O=C1C(Nc2ccc(O)cc2)=C/C(=N/S(=O)(=O)c2cccs2)c2ccccc21	18µM*
COc1ccccc1CCn1c(=O)c(-c2ccccc2)nc2cncnc21	0%
O=C(N/N=C/c1ccc[nH]1)c1ccc(COc2cccc3cccnc23)cc1	25µM*
CC(=O)/C=C/c1ccccc1O	-3%
C/C(=C/C(=O)N1CCc2ccccc21)C(=O)O	3%
CC1CCCN(CCCNC(=O)c2cc3c(Cl)nc4ccccc4c3s2)C1 (configuration not stated)	-8%
COC(=O)c1cc(C(=O)OCC(=O)N2c3ccccc3NC(=O)C2(C)C)cc([N+](=O)[O-])c1	-1%
O=C(Nc1c(S(=O)(=O)c2ccc(Cl)cc2)csc1Br)c1ccccc1Cl	3%[57.5 µM]
COc1cccc(C(=O)CC2c3c(c(Br)c4c(c3OC)OCO4)CCN2C)c1 (configuration not stated)	-2%
CS/C(N)=N/S(=O)(=O)c1ccc(NC(C)=O)cc1	-11%[57.5 µM]
CC(=O)Oc1ccc2c(c1C(C)C)CCC1C(C)(C)CCC[C@@]21C (some centres not stated)	7%
CCCn1c(=O)c2[nH]c(-c3ccccc3)nc2n(CCC)c1=O	-13%
CC(C)C[C@@H](CC(=O)N[C@@H](CCC(=O)O)CC(=O)O)NC(=O)[C@@H]1CNCC[C@H]1NC(=O)C[C@@H](NC(=O)C[C@H](CO)NC(=O)[C@@H]1CCCC[C@H]1N)C(C)C	-22%
CN(C)CCCN(C(=O)COc1ccccc1)c1nc2ccc(Cl)cc2s1	-2%
COc1ccc(-n2nc([N+](=O)[O-])c(=NCCC3=CCCCC3)n2O)cc1	28µM*
O=[N+]([O-])c1ccccc1/C=C/C=N/n1c(-c2ccccc2)n[nH]c1=S	-12%
O=C(O)c1ccc(COc2ccc3ccccc3c2/C=C2/NC(=O)N(Cc3ccc(F)cc3)C2=O)cc1	35µM*
CCc1c(C)nc2ncnn2c1NC1CCCc2ccccc21 (configuration not stated)	5%
COc1ccc(-n2ncc3c(N4CCC(C(N)=O)CC4)ncnc32)cc1	6%[57.5 µM]
Nc1nc(SCc2ccc([N+](=O)[O-])cc2)c2ncn([C@@H]3O[C@H](CO)[C@H](O)[C@H]3O)c2n1	-4%
C=C[C@@H](C1=CC(=O)C(OC)=C(OC)C1=O)c1ccccc1	3%
CC(=O)/C(=N/Nc1ccccc1[N+](=O)[O-])N1CCCc2ccccc21	13µM*
COCCOc1ccc(C(F)(F)F)cc1NC(=O)c1ccccc1	-3%
SMILES	ERK EGF inh
CC(=O)N1CCC2(CC1)CN(C(c1ccccc1)c1ccccc1)C2	-6%
CC(=O)Nc1ccc(Nc2ncnc3ccccc23)cc1	-3%[57.5 µM]
CC1(C)CC[C@]2(C(=O)O)CC[C@]3(C)C(=CCC4[C@@]5(C)CC[C@H](O)C(C)(C)C5[C@H](O)C[C@]43C)C2C1 (some centres not stated)	12%
COc1ccc(-c2nn(-c3ccccc3)cc2/C=N/N=C(N)N)cc1OC	25µM*
CC(C)C[C@@H](CC(=O)N[C@H](CC(=O)N[C@@H]1CCCC[C@H]1C(=O)N[C@H](CC(=O)N[C@@H](CCC(=O)O)CC(=O)O)CC(C)C)C(C)C)NC(=O)[C@@H]1CCCC[C@H]1N	1%
NS(=O)(=O)c1ccc(Oc2ccc(S(N)(=O)=O)cc2)cc1	-10%
CCN(c1ccccc1)S(=O)(=O)c1ccc(Cl)c(NC(=O)CSc2nncs2)c1	1%
CC1(C)CC[C@]2(C(=O)O)CC[C@@]3(C)C(=CCC4[C@@]5(C)CCC(O)[C@@](C)(CO)C5CC[C@@]43C)C2C1 (some centres not stated)	10%
N#C/C(=C\c1ccco1)C(=O)NCc1ccccc1	-3%
CCCCCN1C(=O)Cn2c(nc3ccccc3c2=O)C1C (configuration not stated)	-9%
CCN(CC)c1ccc(/C=C(/C#N)C(=O)NC(C)C)o1	-7%
N#Cc1cccc(NC(=O)N2CCCC3(CCN(C(=O)c4cc(C(F)(F)F)cc(C(F)(F)F)c4)CC3)C2)c1	1%
CCCN1C(=O)/C(=C/c2ccc(OCC(=O)OCC)cc2)NC1=S	32µM*
CC(=O)/C(=N/Nc1ccc(Br)cc1)N1CCCc2ccccc21	-3%[57.5 µM]
COc1ccc(N=C/C=C2\C=C(c3ccccc3)OC(C)(C)O2)cc1	2%
CCCCn1nc(C(=O)Oc2ccc3c(C)cc(=O)oc3c2)c2ccccc2c1=O	10%
CCCC(=O)N1c2ccccc2C(=C2SC(C(=O)OC)=C(C(=O)OC)S2)C(=S)C1(C)C	13µM*
CCOC(=O)C1(CC2CCCCO2)CCN(Cc2ccc(OC)cc2F)CC1 (configuration not stated)	-12%[57.5 µM]
O=C(NCCCc1nc2ccccc2[nH]1)c1ccc(F)cc1	1%
CC1=NN(c2ccccc2)C(=O)/C1=C/C=C/c1ccccc1	16µM*
Cc1nc(NC2CCCCC2)c2nc(-c3ccccc3)n(CCCN3CCCCC3C)c2n1 (configuration not stated)	1%
COc1cc2c(cc1OC)C1C(=O)c3ccc4c(c3OC1CO2)C=CC(C)(C)O4 (configuration not stated)	-3%
O=C(NO)c1ccccc1C(F)(F)F	5%
CC(=O)SC[C@@H](Cc1ccccc1)C(=O)NCC(=O)OCc1ccccc1	-5%[25.7 µM]
CCc1ccccc1NC(=S)NCC1CCN(c2ccc(OC)cc2)C1 (configuration not stated)	14µM*
SMILES	ERK EGF inh
COc1ncc2nc(-c3cccs3)c(=O)n(-c3ccccc3)c2n1	-9%
COc1ccc(-c2nn(-c3ccccc3)cc2/C=N/Nc2ccc3ccccc3n2)cc1OC	4%
Cc1ccc2cc(CCNC(=O)C(C)C)c(=O)[nH]c2c1C	-2%
Nc1nc(-c2ccccc2)c(-c2ccc([N+](=O)[O-])cc2)s1	25µM*
CC/C=C\C[C@H]1C(=O)CC[C@@H]1CC(=O)O	-2%
Cc1cc(Br)ccc1NC(=S)N1CCOCC1	-1%[57.5 µM]
O=C1CC(c2ccc(Br)cc2)NC(c2ccc(Br)cc2)C1c1ccccc1 (configuration not stated)	3%
CCN(CC)CCn1c(=N)n(CC(O)COc2ccccc2)c2ccccc21 (configuration not stated)	0%[57.5 µM]
